# Reference: PubChem BioAssay AID488984 (The Scripps Research Institute Molecular Screening Center, 2010)
# Calls of active or inactive are those of the source. Rule as the data show it: active = inhibition above about 55%; inactive = the rest.
# Tested on: SARS coronavirus 3C-like protease (3CLpro, nsp5)
# Test: blockers of SARS 3CLpro activity – biochemical, fluorescence, set 2, late-stage follow-up (AID 488984)
# Conditions: recombinant 3CLpro, fluorogenic peptide cleavage; at 100 µM; active compounds read high
row,Structure (SMILES),inhibition
1,CC(C)c1ccc(N(C(=O)Cc2cccc3ccccc23)C(C(=O)NC(C)(C)C)c2cccnc2)cc1 (centres undefined),-1.29% (inactive)
2,CC(C)(C)NC(=O)C(c1ccsc1)N(C(=O)Cn1cnc2ccccc21)c1ccc(C(C)(C)C)cc1 (centres undefined),1.78% (inactive)
3,CC(C)(C)NC(=O)C(c1ccsc1)N(C(=O)c1n[nH]c2ccccc12)c1ccc(F)cc1 (centres undefined),15.3% (inactive)
4,Cc1nc2ccccc2n1CC(=O)N(c1ccc(C(C)(C)C)cc1)C(C(=O)NC(C)(C)C)c1ccsc1 (centres undefined),2.02% (inactive)
5,CC(C)c1ccc(N(C(=O)c2ccc(C(F)(F)F)nc2)C(C(=O)NC(C)(C)C)c2cccnc2)cc1 (centres undefined),-15.3% (inactive)
6,CC(C)(C)NC(=O)C(c1ccsc1)N(C(=O)Cc1c[nH]c2ccccc12)C1CC1 (centres undefined),48.4% (inactive)
7,CC(C)c1ccc(N(C(=O)c2n[nH]c3ccccc23)C(C(=O)NC(C)(C)C)c2cccnc2)cc1 (centres undefined),13.2% (inactive)
8,CC(C)(C)NC(=O)C(c1ccsc1)N(C(=O)Cc1cccc2ccccc12)c1ccc(F)cc1 (centres undefined),19.2% (inactive)
9,CC(C)(C)NC(=O)C(c1cccnc1)N(C(=O)c1ccc(C#N)cc1)c1ccc(OCF)cc1 (centres undefined),-7.47% (inactive)
10,CC(C)(C)NC(=O)C(c1cccnc1)N(C(=O)c1ccco1)c1ccc(F)cc1 (centres undefined),-4.66% (inactive)
11,CC(C)(C)NC(=O)C(c1ccsc1)N(C(=O)c1cccc2c1CCCC2)C1CC1 (centres undefined),34.6% (inactive)
12,CC(C)(C)NC(=O)C(c1cccnc1)N(C(=O)c1cccc2c1CCCC2)C1CC1 (centres undefined),8.14% (inactive)
13,CC(C)(C)NC(=O)C(c1ccsc1)N(C(=O)c1ccco1)C1CC1 (centres undefined),7.74% (inactive)
14,CC(C)(C)NC(=O)C(c1cccnc1)N(C(=O)Cc1c[nH]c2ccccc12)c1ccc(C(C)(C)C)cc1 (centres undefined),30.6% (inactive)
15,CC(C)C(=O)Nc1ccc(N(C(=O)Cn2cnc3ccccc32)C(C(=O)NC(C)(C)C)c2ccsc2)cc1 (centres undefined),59.8% (active)
16,CC(C)(C)NC(=O)C(c1ccsc1)N(C(=O)c1ccco1)c1ccc(F)cc1 (centres undefined),11.2% (inactive)
17,CC(C)(C)NC(=O)C(c1cccnc1)N(C(=O)Cc1cccnc1)c1ccc(OCF)cc1 (centres undefined),18.7% (inactive)

row,Structure (SMILES),inhibition
1,CC(C)(C)NC(=O)C(c1ccsc1)N(C(=O)c1ccc(C#N)cc1)c1ccc(C(C)(C)C)cc1 (centres undefined),22.7% (inactive)
2,CC(C)(C)NC(=O)C(c1cccnc1)N(C(=O)c1ccco1)c1ccc(OC(F)F)cc1 (centres undefined),45.5% (inactive)
3,CC(C)(C)NC(=O)C(c1ccsc1)N(C(=O)c1cccc2c1CCCC2)c1ccc(C(C)(C)C)cc1 (centres undefined),12.9% (inactive)
4,Cc1nc2ccccc2n1CC(=O)N(c1ccc(N)cc1)C(C(=O)NC(C)(C)C)c1ccsc1 (centres undefined),1.01% (inactive)
5,CC(C)(C)NC(=O)C(c1cccnc1)N(C(=O)c1n[nH]c2ccccc12)C1CC1 (centres undefined),9.27% (inactive)
6,CC(C)c1ccc(N(C(=O)c2n[nH]c3ccccc23)C(C(=O)NC(C)(C)C)c2ccsc2)cc1 (centres undefined),7.3% (inactive)
7,CC(C)c1ccc(N(C(=O)c2cccc3c2CCCC3)C(C(=O)NC(C)(C)C)c2ccsc2)cc1 (centres undefined),7.39% (inactive)
8,CC(=O)Nc1ccc(N(C(=O)Cn2c(C)nc3ccccc32)C(C(=O)NC(C)(C)C)c2ccsc2)cc1 (centres undefined),2.27% (inactive)
9,Cc1nccn1CC(=O)N(c1ccc(N)cc1)C(C(=O)NC(C)(C)C)c1ccsc1 (centres undefined),6.79% (inactive)
10,CC(C)(C)NC(=O)C(c1cccnc1)N(C(=O)c1cccc2c1CCCC2)c1ccc(F)cc1 (centres undefined),12% (inactive)
11,CCC(=O)Nc1ccc(N(C(=O)Cn2c(C)nc3ccccc32)C(C(=O)NC(C)(C)C)c2ccsc2)cc1 (centres undefined),0.52% (inactive)
12,CC(C)(C)NC(=O)C(c1cccnc1)N(C(=O)Cc1cccnc1)c1ccc(C(C)(C)C)cc1 (centres undefined),20.2% (inactive)
13,CC(C)(C)NC(=O)C(c1cccnc1)N(C(=O)Cc1c[nH]c2ccccc12)c1ccc(OCF)cc1 (centres undefined),11.5% (inactive)
14,CC(=O)Nc1ccc(N(C(=O)Cn2ccnc2C)C(C(=O)NC(C)(C)C)c2ccsc2)cc1 (centres undefined),2.36% (inactive)
15,CC(C)(C)NC(=O)C(c1ccsc1)N(C(=O)Cn1nnc2ccccc21)c1ccc(NS(C)(=O)=O)cc1 (centres undefined),89.5% (active)
16,CC(C)(C)NC(=O)C(c1ccsc1)N(C(=O)c1ccc(C#N)cc1)C1CC1 (centres undefined),11.2% (inactive)
17,CC(C)(C)NC(=O)C(c1cccnc1)N(C(=O)Cc1c[nH]c2ccccc12)C1CC1 (centres undefined),8.97% (inactive)
